# Data reported in the supplement of paper PMC7595190.
# Where a name gives a salt, the structure may show the parent alone. A number with no mark means an inactive call.
# Legend:
# Assay in all cases: CellTox Green cytotoxicity fluorescence relative to DMSO vehicle (fold of vehicle RFU); higher = more cell death (loss of membrane integrity), active = 2 or more
# CMK = tested on: CMK
# Summary of the method: (§1)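 Three cell lines, MV4-11, CMK and Kasumi-1, were seeded at 4.0 × 10^4 cells per well into 96-well black optical-bottom plates containing CellTox Green reagent from the start. Compounds from the Selleckchem apoptosis library were diluted in DMSO, added one at a time at final 0.01, 0.1 or 1 µM with 0.1% DMSO as vehicle, and incubated at 37 °C in 5% CO2. Readings at 24, 48 and 72 h used excitation at 485 nm and emission at 520 nm. Values give cytotoxicity, taken as loss of membrane integrity, as fluorescence in fold of the DMSO vehicle.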
# Kasumi-1 = tested on: Kasumi-1
# Summary of the method: as §1
# MV4-11 = tested on: MV4-11
# Summary of the method: as §1
SMILES,"CellTox Green cytotoxicity fluorescence (CMK; 0.01 µM, 24 h)","CellTox Green cytotoxicity fluorescence (CMK; 0.01 µM, 48 h)","CellTox Green cytotoxicity fluorescence (CMK; 0.01 µM, 72 h)","CellTox Green cytotoxicity fluorescence (CMK; 0.1 µM, 24 h)","CellTox Green cytotoxicity fluorescence (CMK; 0.1 µM, 48 h)","CellTox Green cytotoxicity fluorescence (CMK; 1 µM, 24 h)","CellTox Green cytotoxicity fluorescence (CMK; 1 µM, 48 h)","CellTox Green cytotoxicity fluorescence (CMK; 1 µM, 72 h)","CellTox Green cytotoxicity fluorescence (Kasumi-1; 0.01 µM, 24 h)","CellTox Green cytotoxicity fluorescence (Kasumi-1; 0.01 µM, 48 h)","CellTox Green cytotoxicity fluorescence (Kasumi-1; 0.01 µM, 72 h)","CellTox Green cytotoxicity fluorescence (Kasumi-1; 0.1 µM, 24 h)","CellTox Green cytotoxicity fluorescence (Kasumi-1; 0.1 µM, 48 h)","CellTox Green cytotoxicity fluorescence (Kasumi-1; 0.1 µM, 72 h)","CellTox Green cytotoxicity fluorescence (Kasumi-1; 1 µM, 24 h)","CellTox Green cytotoxicity fluorescence (Kasumi-1; 1 µM, 48 h)","CellTox Green cytotoxicity fluorescence (Kasumi-1; 1 µM, 72 h)","CellTox Green cytotoxicity fluorescence (MV4-11; 0.01 µM, 24 h)","CellTox Green cytotoxicity fluorescence (MV4-11; 0.01 µM, 48 h)","CellTox Green cytotoxicity fluorescence (MV4-11; 0.01 µM, 72 h)","CellTox Green cytotoxicity fluorescence (MV4-11; 0.1 µM, 24 h)","CellTox Green cytotoxicity fluorescence (MV4-11; 0.1 µM, 48 h)","CellTox Green cytotoxicity fluorescence (MV4-11; 0.1 µM, 72 h)","CellTox Green cytotoxicity fluorescence (MV4-11; 1 µM, 24 h)","CellTox Green cytotoxicity fluorescence (MV4-11; 1 µM, 48 h)","CellTox Green cytotoxicity fluorescence (MV4-11; 1 µM, 72 h)","CellTox Green cytotoxicity fluorescence (CMK; 0.1 µM, 72 h)"
COc1c/c(=C2\C=c3ccccc3=N2)[nH]/c1=C\c1[nH]c(C)cc1C [Obatoclax Mesylate],0.914,0.907,0.894,0.921,0.88,1.01,1,0.819,0.975,0.917,0.921,0.977,1.01,1.05,1.17,1.31,1.42,0.935,0.93,0.916,0.96,0.997,1.02,1.21,1.78,2.14 (active),–
Cc1cccc(CC(=O)N2CCc3c2ccc(-c2cn(C)c4ncnc(N)c24)c3F)n1,0.981,0.975,0.966,1,0.997,1,1.05,0.907,1.03,1.02,1.02,1.01,1.02,1.04,1.03,1.03,1.04,1.04,1.04,1.06,1.02,1.01,1.02,1.03,1.03,1.04,1
C=CCc1cccc(/C=N/NC(=O)CN2CCN(Cc3ccccc3)CC2)c1O,0.917,0.909,0.921,0.92,0.917,0.913,0.937,1.06,1,0.934,0.93,0.918,0.918,0.918,0.916,0.914,0.892,0.974,0.955,0.955,0.95,0.951,0.957,0.904,1.07,1.31,0.953
N#Cc1ccc(-c2c(-c3ncn[nH]3)sc(N3CCOCC3)c2C#N)c(F)c1,0.974,0.999,1.04,0.969,0.994,1.03,1.13,0.932,0.959,0.958,0.957,0.991,1.05,1.05,0.985,1.3,1.41,0.973,0.967,0.969,0.972,0.993,0.991,1.01,1.13,1.13,0.919
COc1nc(-c2ccc3c(c2)OCO3)n(-c2ccc(NC(=O)CSc3ccccc3)cc2)n1 [SecinH3],1.03,1.04,1.05,0.992,0.997,0.996,1.01,1.01,1.02,1.03,1.04,1.02,1.02,1.01,0.941,0.989,1.02,1.02,1.02,1.02,1.01,1.01,1,1,1.03,1.05,0.985
CNC(=O)c1ccccc1Nc1cc(Nc2ccc(N3CCOCC3)cc2OC)ncc1C(F)(F)F,0.924,0.935,0.912,0.928,0.933,0.946,1.02,0.957,0.924,0.952,0.976,0.976,0.988,0.96,0.928,1.03,1.08,0.941,0.941,0.949,0.936,0.967,0.972,0.979,1.18,1.39,0.917
CC(C)c1cc2c(N3CCN(C4=NCC(C)(C)S4)CC3)ncnc2s1 [MI-3 (Menin-MLL Inhibitor)],0.943,0.954,0.984,0.923,0.941,–,–,–,0.955,0.967,0.974,0.987,1.01,0.966,–,–,–,–,–,–,–,–,–,–,–,–,0.923
Nc1nc(F)nc2c1ncn2[C@@H]1O[C@H](CO)[C@@H](O)[C@@H]1O [Fludarabine],1,1,1,0.981,0.982,0.976,0.961,0.907,0.951,0.991,0.986,0.99,0.99,0.984,1.02,1.01,1.03,0.938,0.968,0.976,0.992,0.985,0.98,0.994,0.984,1.01,0.939
CC1(C)CC[C@]2(NC(=O)C(C)(F)F)CC[C@]3(C)[C@H](C(=O)C=C4[C@@]5(C)C=C(C#N)C(=O)C(C)(C)[C@@H]5CC[C@]43C)[C@@H]2C1 [Omaveloxolone],0.972,0.97,1,0.98,0.952,2.13 (active),2.33 (active),1.56,0.94,0.95,0.898,0.971,1,0.946,1.11,1.34,1.34,0.94,0.94,0.966,0.943,0.997,1.1,1.23,2.12 (active),2.24 (active),0.762
